Compound activity from PubChem BioAssay.
An excerpt weighted towards active compounds, which were near 19% of everything screened.
SW480 rerep = induces DNA re-replication in SW480 colon adenocarcinoma cells. SW480 DNA re-replication, Hoechst DNA content imaging, 48 h. Potency, µM (top dose mostly 46.1 µM), without a hit: at the top dose re-replication activation, most hits filed as activators. actives 1.8% (n = 340,000); also: potency is read from the fitted curve at half-maximal effect; % of control where 0% means no effect; nearly all actives have a fitted effect of over 55% in size
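250 cells/well; 23 nL cpd via pin tool; 48 hr, 37 C, 5% CO2; Hoechst 40 min; imager read of total nuclear intensity, ex 405/em 500-530 nm.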
BCR signal inh = inhibitors of chronic active B-cell receptor signaling; ABC-DLBCL IkBa-CBG/CBR reporter, luminescence ratio, 4 h; Potency, µM (doses to about 46.1 µM), inactives show at the top dose activity change, negative = inhibition, hits mostly inhibitors; actives 0.05% (n = 340,000); active = well fitted inhibition curve with a large enough effect in the signal ratio, with a control signal flat, not every such curve was filed as active; inconclusive = small, poorly fitted or top-dose-only effect, or effect the other way, or a change in a side signal; the % refers to the signal ratio;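 also: potency is read from the fitted curve at half-maximal effect; plate controls were basal doxycycline-induced cells for no effect and cells given 10 µM MG132 for full effect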
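Cell line TMD8 (human ABC DLBCL), stably expressing tet-inducible CBG68-IkBa fusion and CBR; IMDM/0.5% FBS; cpd up to 46 uM; dox induction, 4 h, 37C/5% CO2; dual luminescence; green/red ratio; MG132 control.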
DT40 TDP1 no CPT = qHTS for Inhibitors of human tyrosyl-DNA phosphodiesterase 1 (TDP1): qHTS in cells in absence of CPT | AID 686978, 2013 | DT40 Tdp1-/- hTDP1 cells, no CPT, ATP luminescence, 48 h | Potency, µM (titrated, usually from 46.2 µM), for the others: top-dose activity change, negative = growth inhibition, hits mostly inhibitors | actives 15% (n = 420,000); also: potency is read from the fitted curve at half-maximal effect; % is scaled to controls: 0 for no effect and ±100 for the full control effect; nearly all actives have a fitted effect of over 55% in size
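DT40 Tdp1-/-;hTDP1 cells, no CPT (DMSO vehicle only), 400 cells/well; compounds pin-transferred; ≥48 hr, 37 °C; CellTiter-Glo 30 min RT dark, luminescence read.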
DT40 TDP1 CPT = growth inhibition of DT40 Tdp1-/-;hTDP1 cells with camptothecin (screen for TDP1 inhibitors) | chicken DT40 Tdp1-/-;hTDP1 cells + 20 nM CPT, ATP luminescence, 48 h | Potency, µM (series often up to 46.2 µM), inactives show at the highest dose activity change, negative = growth inhibition, actives largely listed as inhibitors | actives 12% (n = 420,000); also: potency is read from the fitted curve at half-maximal effect; % is scaled to controls: 0 for no effect and ±100 for the full control effect; nearly all actives have a fitted effect of over 55% in size
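Chicken DT40 Tdp1-/- cells stably complemented with human TDP1 were seeded at 400 cells/well in medium containing 20 nM camptothecin, exposed to pin-transferred compounds, and grown at 37 °C for at least 48 hr. Viability was read as ATP luminescence.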
MCF10A rereplic = induces DNA re-replication in MCF 10a normal breast cells; MCF 10A DNA re-replication, Hoechst nuclear intensity, 48 h; Potency, µM (titrated, usually from 46.1 µM), without a hit: at the highest dose activity, positive = re-replication, actives largely listed as activators; actives 2.9% (n = 350,000); AID 624296; also: potency is read from the fitted curve at half-maximal effect; % of control where 0% means no effect; nearly all actives have a fitted effect of over 50% in size
IL1B secr inh = blocks inflammasome-driven IL-1 beta release. THP-1 LPS/ATP IL-1B secretion, AlphaLISA, 16 h; active compounds read low. activity change, % at 57.5 µM. actives 4.7% (n = 360,000). AID 743279; in the data active = activity change below about -50%; inconclusive = mostly about -30% to -49%; also: % is scaled to controls: 0 for no effect and ±100 for the full control effect
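THP-1 cells pretreated 1 hr with compounds (up to 57.5 uM final), then stimulated with LPS (250 ng/mL final) plus ATP (1.25 mM final); secreted IL-1B measured by AlphaLISA after 16 hr, decreased signal indicating inhibition.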
* marks the source's active call; other numbers are inactive results; ? = inconclusive; nt = no result given; [ ] = remark or other dose. Unless noted, calls follow the shape of the dose curve; as a rule, active = well fitted curve in the direction sought with a large enough effect; inconclusive = small, poorly fitted or top-dose-only effect, or another doubt; inactive = no such curve, though single readings can be large; an effect the other way counts as inactive or inconclusive.

SMILES	SW480 rerep	BCR signal inh	DT40 TDP1 no CPT	DT40 TDP1 CPT	MCF10A rereplic	IL1B secr inh
Nc1ncnc2c1ncn2[C@@H]1O[C@H](C(=O)N2CCN(c3ccc(Cl)cn3)CC2)[C@@H](O)[C@H]1O	nt	nt	20.6µM*	-25.6%	nt	2.0
CC1CCCCN1C(=O)COC(=O)/C=C/c1ccc2ccccc2n1 (configuration not stated)	?	-11.0%	?	?	?	-54.2*
COc1ccc(NC(=O)c2ccc(C(=O)c3ccccc3)o2)cc1	-7.3%	-0.2%	2.06µM*	?	-5.3%	-21.2
CC(NC(=O)c1ccc2c(=O)n3c(nc2c1)CCC3)c1ccc(S(N)(=O)=O)cc1 (configuration not stated)	-87.8%	-0.5%	11.2%	13.1%	8.0%	8.5
CCN(C[C@H]1N[C@@](Cc2ccccc2)(C(=O)OC)[C@H]2C(=O)N(C)C(=O)[C@@H]12)C(=O)NC(C)C	7.5%	0.0%	-14.2%	8.5%	-0.6%	14.2
O=C(NC(c1ccccc1)c1ccsc1)C1CCN(Cc2ccccc2)CC1 (configuration not stated)	nt	nt	?	?	nt	48.9
Cc1ccc(NC(=O)C2=C(C(=O)O)CCCC2)cc1Br	8.2µM*	1.2%	4.8%	31.8%	4.9%	-4.9
Cc1ccc(S(=O)(=O)Nc2cc(C(=O)NCCN3CCCC3)ccc2N2CCCCC2)cc1	-0.4%	?	16.4µM*	20.6µM*	14.1%	-18.5
COc1ccccc1NC(=O)Cn1c(O)c(N=NC(=O)c2ccccc2O)c2ccccc21	?	?	1.84µM*	0.92µM*	14.5%	13.5
COc1ccc(CN2CCN(c3ncccn3)CC2)c(OC)c1	-0.2%	?	-11.8%	-15.4%	5.3%	-11.9
CCCC1CC(C)(c2csc(Nc3ccc(OCC)cc3)n2)OC1=O (configuration not stated)	-5.6%	11.1%	14.6µM*	13µM*	?	-1.9
COc1ccc2c(-c3ccccc3)cc(SCC(=O)N(C)C)nc2c1	-3.4%	?	?	?	18.3%	-68.3*
O=C(Nc1cccc2[nH]c([C@H]3C[C@H](O)[C@@H](CO)O3)nc12)NC(c1ccccc1)c1ccccc1	nt	nt	-9.6%	0.8%	nt	-6.6
Cc1ccc(NC(=O)c2cc(-c3cc(F)ccc3OCC3CCCO3)n[nH]2)cc1NS(C)(=O)=O (configuration not stated)	nt	nt	14.6µM*	14.6µM*	nt	-4.3
O=C(CCSC1=NCCCN1)c1ccc(F)cc1	?	nt	2.91µM*	1.84µM*	?	-4.1
CC(=O)c1cccc(NCC(=O)Nc2cc(S(=O)(=O)N3CCCCC3)ccc2C)c1	-3.0%	-2.2%	?	16.4µM*	?	-4.0
CN1CC2(Cc3cc([N+](=O)[O-])ccc31)C(=O)OC(C)(C)OC2=O	nt	nt	-21.5%	-7.0%	nt	nt
CSc1ccc(/C=C/C(=O)Nc2ccccc2)cc1	-3.1%	?	-23.8%	?	1.2%	-19.7
Cc1c(Br)c([N+](=O)[O-])nn1CCCC(=O)N1CCN(c2ccccc2)CC1	-14.6%	-9.8%	?	-6.9%	-36.7%	0.0
O=C(NC(C(=O)N/N=C/c1cc([N+](=O)[O-])ccc1O)c1n[nH]c(=O)c2ccccc12)c1ccccc1 (configuration not stated)	1.4%	0.0%	?	-2.9%	?	100.9
CCc1ccc(S(=O)(=O)NCC2(N3CCOCC3)CCCCC2)cc1	-17.8%	3.4%	?	?	11.8%	56.3
O=C(Nc1nnc([C@@H]2C[C@H](O)[C@@H](CO)O2)s1)c1c(F)cccc1F	nt	nt	-4.0%	-2.0%	nt	-55.6*
Cc1ccc(O)c(C2=Nc3ccccc3N=C(c3ccco3)C2)c1	-2.2%	3.0%	13µM*	?	?	14.3
CCn1cc(C(=O)O)c(=O)c2cc(F)c(N3CCN(S(=O)(=O)c4ccc(NC(=O)OC)cc4)CC3)cc21	-50.1%	5.9%	18.4µM*	18.4µM*	-2.6%	24.6
CCCN(CCC)c1cc(C)nc2nc(-c3ccc(Cl)cc3)nn12	nt	nt	-15.2%	-11.8%	nt	nt
CCN(CC)C(=O)CCSc1nnc(-c2ccncc2)o1	-3.0%	?	-6.1%	1.7%	-0.3%	8.3
